# Hit rate of the full screen: of about 69,000 compounds, about 950 (1.4%) showed an effect of 50% or more. The entries come from a sample that favours strong results as a whole.
# Tested on: Mycobacterium tuberculosis
# Assay: Cornell M. t heat shock assay; further: in the data most compounds retested in dose-response had high values
# Format: functional, organism-based
# Design: dose or concentration left out as unconfirmed
row,SMILES,Percent Effect [%]
1,O=C(NCCc1cccs1)[C@H]1CO[C@H]2CCN(CC3CC3)C[C@H]2C1.O=C(O)C(F)(F)F,1.069
2,CCN1CCC(CC(=O)NCC(O)c2cccc(OC)c2)CC1 (stereo not given),93.38
3,Cc1cc(N(C)CCN(C)C)n2nc(C)cc2n1,-8.3
4,O=C(O)C(F)(F)F.c1cc(-c2ccc3nc(C4CCN(CC5CC5)CC4)nn3c2)cs1,-34.74
5,COCC(=O)N1CC[C@H]2O[C@@H](C)C[C@H]2C1,64.99
6,CCOc1cccc2c1OCC(=O)N(c1ccc(N(C)C)cc1)C2,78.25
7,CN(C)CCN1CCC2(CCN(C(=O)c3cccc(F)c3)CC2)C1=O.O=C(O)C(F)(F)F,-26.99
8,CCOCCOC(C)C(=O)Nc1nccn1Cc1ccccc1 (stereo not given),28.47
9,C=C(C)CN1CCN(Cc2cnc(-c3ccccc3C)nc2)CC1.O=C(O)CC(O)(CC(=O)O)C(=O)O,1.349
10,c1ccc(-c2nc3c(c(NCCc4c[nH]cn4)n2)CCNC3)cc1,103.9
11,CCCn1cc(-c2cc(-c3c[nH]cn3)c(C#N)c(N)n2)c(C)n1,15.71
12,CO[C@H]1CCN(C(=O)c2ccsc2)[C@@H]2CN(CC3CC3)C[C@H]12.O=C(O)C(F)(F)F,-4.831
13,CCOCC(=O)Nc1nccn1Cc1ccc(Br)cc1,106.8
14,CS(=O)(=O)N1CCCC(c2nc(-c3ccccc3)c[nH]2)C1 (stereo not given),-20.18
15,O=C(NCc1ccccn1)[C@@]12CCO[C@@H]1CCN(Cc1ccccn1)C2.O=C(O)C(F)(F)F.O=C(O)C(F)(F)F.O=C(O)C(F)(F)F,19.83
16,CCCC(O)CN1CCC(=O)N(C)Cc2cc(F)ccc21 (stereo not given),66.32
17,CN(CCc1ccccn1)Cc1nccn1Cc1ccccc1,101.1
18,CC(C)c1ccc(C(CN)N2CCc3sccc3C2)cc1 (stereo not given),92.4
19,CC1CN(Cc2nccn2C)CCN1c1ccc2nncn2n1 (stereo not given),-15.38
20,Cc1nc(C)c(C(C)NCc2cnc(N3CCOCC3)nc2)s1.Cl (stereo not given),-16.16
21,Cn1cc(CN2CC[C@@H]3[C@@H](CO[C@H]3CNC(=O)c3ccco3)C2)cn1.O=C(O)C(F)(F)F.O=C(O)C(F)(F)F,-15.87
22,CC(C)CCOCCNC(=O)Nc1cc(C(F)(F)F)c[nH]c1=O,62.92
23,Cn1cc(CN2C[C@H]3CCC[C@@]3(COCC3CC3)C2)cn1.O=C(O)C(F)(F)F,12.92

row,SMILES,Percent Effect [%]
1,O=C(O)C(F)(F)F.c1ccc(CN2Cc3nccn3CC(Cn3cncn3)C2)nc1 (stereo not given),-29.71
2,O=C(C[C@@H]1COC[C@H]2CN(CC3CC3)C[C@@H]12)NCc1cccnc1.O=C(O)C(F)(F)F.O=C(O)C(F)(F)F,9.594
3,Cc1ccc(CN2CC[C@H]3OCC[C@@H](C(=O)N4CCCCO4)[C@@H]3C2)o1.O=C(O)C(F)(F)F,-16.6
4,CN(Cc1ncc(-c2ccccc2)o1)CC1CCCN1c1cccnn1 (stereo not given),0.462
5,CNC(=O)c1ccc(Cn2ccnc2S(C)(=O)=O)cc1,3.305
6,CN1CCN(C(=O)c2csnn2)c2ccccc21,-18.09
7,O=C(NC1CC1)c1ccc2ccc(N3CCN(CC4CC4)CC3)n2c1,38.85
8,CC(=O)N1CCCC(c2cccc(-n3ccnc3)n2)C1 (stereo not given),-20.38
9,CC(N(C)Cc1nc2c(cnn2C)c(=O)[nH]1)C(C)(C)C (stereo not given),4.654
10,Cl.O=S(=O)(c1ccc(Cl)cc1)N1CCc2nc(C3CCNCC3)ncc2C1,15.18
11,CCc1ccc(C(C)NCc2nccn2Cc2ccccc2)o1 (stereo not given),91.1
12,COc1cc(C(=O)Nc2c(C)noc2C)ccc1C,-2.052
13,Fc1cccc(CN2CCC(c3noc(-c4ccccn4)n3)CC2)c1F,12.47
14,CC(C)c1nc2c(n1C)CCN(Cc1cccc(OCC(N)=O)c1)C2,-13.93
15,CC(C)n1ccnc1CN1CCOC(CC2CCCCC2)C1 (stereo not given),50.37
16,CCN1C[C@H]2C[C@H](C(=O)NCc3cccnc3)[C@@H](C1)O2,-4.927
17,CS(=O)(=O)CC(=O)N1C[C@H]2CCC[C@@]2(COCc2ccccn2)C1.O=C(O)C(F)(F)F,1.254
18,COc1cccc(CC(=O)N2CC[C@@H]3[C@H](CC2)N(C)CCS3(=O)=O)c1.O=C(O)C(F)(F)F,5.677
19,Cc1nc(C)n(CC2CCCN(c3ncnc4ccsc34)C2)n1 (stereo not given),56.12
20,Fc1ccc(CNCC2OCCc3cn(CC4CC4)nc32)cc1.O=C(O)C(F)(F)F.O=C(O)C(F)(F)F (stereo not given),12.69
21,CCc1cc(NCCNc2cccnc2)n2nccc2n1,0.7035
22,c1ccc(CN(Cc2cccc3cnccc23)CC2CCCO2)nc1 (stereo not given),13.24
23,O=C(CC1CC1)N1CCC2(COCc3cnc(N4CCOCC4)nc32)C1 (stereo not given),6.453

row,SMILES,Percent Effect [%]
1,O=C(O)C(F)(F)F.O=C(c1ccncn1)N1CCC[C@]2(C[C@H](Oc3ncccc3F)CO2)C1,-22.98
2,CC(C)c1noc(CS(=O)(=O)CC(=O)NCc2ccccc2)n1,49.68
3,Cc1noc(-c2ccc(N3CCN(Cc4ncccc4C)CC3)nc2)n1,-11.68
4,Cc1nc(C(C)(C)NC(=O)Nc2ccc(C#N)cc2)no1,-15.18
5,Cc1cccc(OCCCNC(=O)Cn2ccc(C)cc2=O)c1,9.396
6,CNc1cc(CCNC(=O)C2CCCC2)nc(-c2ccccn2)n1,89.44
7,COc1ccc(NC(=O)Cn2nc(C)c(C)cc2=O)cc1,2.037
8,CN(Cc1cn2c(n1)CN(c1ncc(F)cn1)CC2)Cc1ccco1.O=C(O)C(F)(F)F.O=C(O)C(F)(F)F,8.494
9,O=C1CCNc2ccccc2CN1Cc1ccco1,41.47
10,CC[C@@H]1N(Cc2cccnc2)CCC[C@]12CCC(=O)N2C.O=C(O)C(F)(F)F.O=C(O)C(F)(F)F,-6.56
11,COc1ccc(CNC(Cc2ccsc2)c2ncccc2C)cc1OC (stereo not given),96.19
12,Br.COc1ccc(C(=O)CN(C2=NCCCCC2)c2ccccc2)cc1,22.41
13,Cc1ccc(N2CCC3(CCN(C(=O)c4ccnnc4)CC3)CC2)nn1.O=C(O)C(F)(F)F,-48.43
14,Cc1noc(C)c1CN1CCC2(CC1)NC(=O)CC2c1ccccc1.O=C(O)C(F)(F)F (stereo not given),5.51
15,COc1ccc(C(C)NCc2ccsc2)cc1Cn1cccn1 (stereo not given),-10.38
16,CCC(CN1CCOCC1)n1cncc1-c1ccc2c(c1)CCCN2C.Cl (stereo not given),16.42
17,O=c1oc2ccccc2n1CCN(CC1CCOC1)C1CC1 (stereo not given),-26.82
18,Cc1nc(N)cc(N2CCCC(COc3cccc(F)c3)C2)n1 (stereo not given),95.51
19,Fc1ccc(CN2CCC3(CC2)CC(c2cccnc2)CO3)cc1.O=C(O)C(F)(F)F.O=C(O)C(F)(F)F (stereo not given),-26.17
20,COC1CN(C(=O)CC2CCCC2)CCC(=O)N(C)c2ccccc21 (stereo not given),50.44
21,Cc1cc(C(F)(F)F)nc(CCNC(C)Cn2ccnc2)n1 (stereo not given),103.9
22,CC(Nc1cccc(COCc2ccco2)c1)C(=O)NC(N)=O (stereo not given),0.6149
23,COc1cccnc1-c1ccc(F)c2c1OC(CN)C2 (stereo not given),-14.02

row,SMILES,Percent Effect [%]
1,Cc1nc2cc(-c3nccn3C)nn2c(N2CCC(O)CC2)c1C.Cl,0.7953
2,CN(C)C(=O)C1CCN(C2CCN(CC3CCC3)CC2)CC1.O=C(O)C(F)(F)F.O=C(O)C(F)(F)F,5.992
3,CCCN(CC)c1cc(C2CCNCC2)nc(C)n1,-15.84
4,CNC(=O)C1Cn2ccnc2C2(CCN(Cc3ccncc3)CC2)O1.O=C(O)C(F)(F)F.O=C(O)C(F)(F)F.O=C(O)C(F)(F)F (stereo not given),-2.036
5,Cc1ccc(CN(C(=O)NCCNC(=O)c2cccnc2)C(C)C)o1,-12.97
6,O=C(NCc1cccs1)[C@H]1CO[C@H]2CCN(C3CCCC3)C[C@H]2C1.O=C(O)C(F)(F)F,16.16
7,COCCn1cncc1CN1CCC(C(C)=O)(c2ccccc2)CC1,-3.844
8,CCc1ocnc1C(=O)N1CCOC(CCCC(C)C)C1 (stereo not given),2.233
9,Cc1ccc2c(n1)N(CC1CC1)CCN(C(=O)c1ccncc1F)C2.O=C(O)C(F)(F)F.O=C(O)C(F)(F)F,-13.11
10,O=C(COCCc1ccccc1)N1CCCC(n2cccn2)C1 (stereo not given),11.3
11,Cn1cccc1C(=O)N1CCC2(CCN2c2ncccn2)C1.O=C(O)C(F)(F)F (stereo not given),8.832
12,Cc1ccc(CNC(c2ccccc2)c2nccn2C)cc1C (stereo not given),103.6
13,COC(=O)Cn1c(=O)nc2n1C(=O)N(c1ccc(C)cc1)C2,3.714
14,COc1cccc(C(=O)NC(c2ccccn2)[C@H]2CC[C@H](CN)CC2)c1 (stereo not given in full),14.74
15,Cn1cnc2c1CCN(Cc1csc(-c3ccccc3F)n1)C2,47.56
16,COCCN1CCCC12CCN(C(=O)CC1CCCC1)CC2.O=C(O)C(F)(F)F,-21.16
17,CN(C)CCNC(=O)c1sc2ccccc2c1C1CCC(CN)CC1.Cl (stereo not given),20.1
18,CS(=O)(=O)N1CCC2(CC1)COC(COc1ccccn1)C2.O=C(O)C(F)(F)F (stereo not given),-12.81
19,O=C(CN1CC(c2nc(C3CC3)no2)C1)NCc1ccc(F)cc1.O=C(O)C(=O)O,-19.44
20,O=C(O)C(F)(F)F.O=C(c1c[nH]cn1)N1CCC(F)(F)C2(CCN(c3cccc(F)c3)C2)C1 (stereo not given),53.67
21,COc1cccc(CNCc2ccc(F)cc2Cl)c1O,10.28
